Values joined by “and” are separate entries in the source; they are usually repeats but may differ in a detail not shown here. Equal values may be shown once. Results filed as inconclusive are left out. A call without a number means that no potency is given here. Some compounds were tested as several samples or in several runs, with calls that do not always agree. Active and inactive are the calls of the source. The call rests on the fitted dose curve; in most records, active means well fitted cell-killing curve with a large enough effect in the repeat runs; inconclusive means weak or mixed curves, or effect the other way; inactive means no such curve, though single readings can be large or run the other way.
assay: qHTS assay for identifying genotoxic compounds that show differential cytotoxicity against isogenic chicken DT40 cell lines with known DNA damage response pathways - Rev3 mutant cell line (AID 743014); conditions: chicken DT40 Rev3-/- viability, CellTiter-Glo, 40 h; series mostly up to 68.4 µM; further: nearly all actives have a fitted effect of over 55% in size
Potency means the concentration at half of the fitted maximal effect.

| Compound | Potency |
| --- | --- |
| Oc1ccc(Cl)c2cccnc12 | 4.22 µM (active) |
| Cc1ccccc1S | 27.5 µM (active) |
| CC(CO)CO | inactive |
| COc1ncnc(NS(=O)(=O)c2ccc(N)cc2)c1OC | inactive |
| Cc1cc(C)cc(N)c1 | inactive |
| C[C@@H]1CN(CCCn2c3ccccc3c3ccccc32)C[C@H](C)N1 | 7.5 µM (active) |
| CC(C)c1nc(CN(C)C(=O)N[C@H](C(=O)N[C@@H](Cc2ccccc2)C[C@H](O)[C@H](Cc2ccccc2)NC(=O)OCc2cncs2)C(C)C)cs1 | inactive |
| COC(=O)CCS | inactive |
| NC(=O)c1ccncc1 | inactive |
| Cc1cscn1 | inactive |
| C=C(C)[C@@H]1CCC2=CCC[C@@H](C)[C@]2(C)C1 | 27.3 µM (active) |
| CCC1CO1 (stereo not drawn) | inactive |
| CCCC(C(=O)OCCN(CC)CC)(c1ccccc1)c1ccccc1 | 10.6 µM (active) |
| COc1cc(C(=O)NC2CCN(C)CC2)ccc1Nc1ncc2c(n1)N(C1CCCC1)CC(F)(F)C(=O)N2C | 0.0025 µM (active) |
| O=C(OC(=O)c1ccccc1)c1ccccc1 | inactive |
| CCC(C)COC(C)=O (stereo not drawn) | inactive |
| CCCCCCCCCI | inactive |

| Compound | Potency |
| --- | --- |
| C[C@]1(Cn2ccnn2)[C@H](C(=O)O)N2C(=O)C[C@H]2S1(=O)=O | inactive |
| CC1CC(C)C(=O)C1=O (stereo not drawn) | inactive |
| CCCC(=O)C(=O)O | inactive |
| C1COC1 | inactive |
| O=C(/C=C/c1ccccc1)OCCc1ccccc1 | inactive |
| c1ccc(C[n+]2cccc3ccccc32)cc1 | 27.3 µM (active) |
| Oc1cc2c(cc1O)[C@H]1c3ccc(O)c(O)c3OC[C@@]1(O)C2 | 22 µM (active) |
| Cc1c(C)c2c(c(C)c1OC(=O)CCC(=O)OCCO)CC[C@@](C)(CCC[C@H](C)CCC[C@H](C)CCCC(C)C)O2 | 10.6 µM (active) |
| C=C1c2cccc(O)c2C(O)=C2C(=O)[C@]3(O)C(O)=C(C(N)=O)C(=O)[C@@H](N(C)C)[C@@H]3[C@@H](O)[C@H]12 | inactive |
| Cc1ccco1 | inactive |
| CC=C(Cl)Cl | inactive |
| O=c1[nH]ncc2ccccc12 | inactive |
| NC1[C@H]2CN(c3nc4c(cc3F)c(=O)c(C(=O)O)cn4-c3ccc(F)cc3F)C[C@@H]12 (stereo partly drawn) | 6.68 µM (active) |
| C=Cc1ccc(S(=O)(=O)O)cc1 | inactive and 38.6 µM (active) |
| CC[C@]1(O)C[C@H]2CN(CCc3c([nH]c4ccccc34)[C@@](C(=O)OC)(c3cc4c(cc3OC)N(C=O)[C@H]3[C@@](O)(C(=O)OC)[C@H](OC(C)=O)[C@]5(CC)C=CCN6CC[C@]43[C@@H]65)C2)C1 | 0.0053 µM (active) |
| CC(C)COCC(CN(Cc1ccccc1)c1ccccc1)N1CCCC1 (stereo not drawn) | 8.41 µM (active) |

Reference: PubChem BioAssay (Tox21)
